# In the supplement of paper PMC8728848:
# Only a selection was taken, and the strongest signals are over-represented in it overall.
# Tests used:
# Test in all cases: glycan array binding signal (z-score within array); higher = stronger binding
# Conditions in all cases: glycan notation: IUPAC condensed, linker removed
# [1] = target: Fuc(a1-2)Gal(b1-3)[Fuc(a1-4)]GlcNAc(b1-2)Man(a1-3)[Fuc(a1-2)Gal(b1-3)[Fuc(a1-4)]GlcNAc(b1-2)Man(a1-3)]Man(b1-4)GlcNAc(b1-4)GlcNAc
# Outline: (§1)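 Columns mapping to the same glycan were averaged after glycan names were converted to IUPAC-condensed notation. The data come from 3228 arrays in the Consortium for Functional Glycomics database, limited to those with an available protein sequence. Binding is reported as a within-array Z-score averaged across arrays of one protein sequence and across linkers.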
# [2] = target: Fuc(a1-2)Gal(b1-4)GlcNAc(b1-2)Man(a1-3)[Fuc(a1-2)Gal(b1-4)GlcNAc(b1-2)Man(a1-6)]Man(b1-4)GlcNAc(b1-4)GlcNAc
# Outline: as §1
# [3] = target: Fuc(a1-2)Gal(b1-4)GlcNAc(b1-2)Man(a1-3)[Fuc(a1-2)Gal(b1-4)GlcNAc(b1-2)Man(a1-6)]Man(b1-4)GlcNAc(b1-4)[Fuc(a1-6)]GlcNAc
# Outline: as §1
# [4] = target: Fuc(a1-2)Gal(b1-4)GlcNAc(b1-3)[Fuc(a1-2)Gal(b1-4)GlcNAc(b1-6)]GalNAc
# Outline: as §1
# [5] = target: Fuc(a1-2)Gal(b1-4)[Fuc(a1-3)]GlcNAc(b1-3)GalNAc
# Outline: as §1
# [6] = target: Fuc(a1-2)Gal6S(b1-3)GlcNAc
# Outline: as §1
# [7] = target: Fuc(a1-2)[Gal(a1-3)]Gal(b1-3)GalNAc(b1-3)Gal(a1-4)Gal(b1-4)Glc
# Outline: as §1
# [8] = target: Fuc(a1-2)[Gal(a1-3)]Gal(b1-4)GlcNAc(b1-2)Man
# Outline: as §1
# [9] = target: Fuc(a1-2)[GalNAc(a1-3)]Gal(b1-4)GlcNAc(b1-2)Man(a1-3)[Fuc(a1-2)[GalNAc(a1-3)]Gal(b1-4)GlcNAc(b1-2)Man(a1-6)]Man(b1-4)GlcNAc(b1-4)GlcNAc
# Outline: as §1
# [10] = target: Fuc(a1-3)[Gal3S(b1-4)]Glc
# Outline: as §1
# [11] = target: Fuc(a1-3)[Gal3S(b1-4)]GlcNAc6S
# Outline: as §1
# [12] = target: Gal(a1-3)Gal(b1-3)GlcNAc(b1-2)Man(a1-3)[Gal(a1-3)Gal(b1-3)GlcNAc(b1-2)Man(a1-6)]Man(b1-4)GlcNAc(b1-4)GlcNAc
# Outline: as §1
# [13] = target: Gal(a1-3)Gal(b1-4)GlcNAc(b1-2)Man(a1-3)[Gal(a1-3)Gal(b1-4)GlcNAc(b1-2)Man(a1-6)]Man(b1-4)GlcNAc(b1-4)GlcNAc
# Outline: as §1
# [14] = target: Gal(a1-3)[Gal(a1-4)]Gal(b1-4)GlcNAc
# Outline: as §1
# [15] = target: Gal(b1-3)GalNAc(a1-3)[Fuc(a1-2)]Gal(b1-4)Glc
# Outline: as §1
# [16] = target: Gal(b1-3)GlcNAc(b1-2)Man(a1-3)[Gal(b1-3)GlcNAc(b1-2)Man(a1-6)]Man(b1-4)GlcNAc(b1-4)GlcNAc
# Outline: as §1
# [17] = target: Gal(b1-3)GlcNAc(b1-3)Gal(b1-4)GlcNAc(b1-2)[Gal(b1-3)GlcNAc(b1-3)Gal(b1-4)GlcNAc(b1-6)]Man(a1-6)[Gal(b1-3)GlcNAc(b1-3)Gal(b1-4)GlcNAc(b1-2)Man(a1-3)]Man(b1-4)GlcNAc(b1-4)[Fuc(a1-6)]GlcNAc
# Outline: as §1
# [18] = target: Gal(b1-3)GlcNAc(b1-3)Gal(b1-4)GlcNAc(b1-3)Gal(b1-4)GlcNAc(b1-2)[Gal(b1-3)GlcNAc(b1-3)Gal(b1-4)GlcNAc(b1-3)Gal(b1-4)GlcNAc(b1-6)]Man(a1-6)[Gal(b1-3)GlcNAc(b1-3)Gal(b1-4)GlcNAc(b1-3)Gal(b1-4)GlcNAc(b1-2)Man(a1-3)]Man(b1-4)GlcNAc(b1-4)[Fuc(a1-6)]GlcNAc
# Outline: as §1
# [19] = target: Gal(b1-3)GlcNAc(b1-6)GalNAc
# Outline: as §1
# [20] = target: Gal(b1-3)[Fuc(a1-4)]GlcNAc(b1-3)Gal(b1-4)[Fuc(a1-3)]GlcNAc
# Outline: as §1
# [21] = target: Gal(b1-4)GlcNAc(b1-3)Gal(b1-4)GlcNAc(b1-2)[Gal(b1-4)GlcNAc(b1-3)Gal(b1-4)GlcNAc(b1-6)]Man(a1-6)[Gal(b1-4)GlcNAc(b1-3)Gal(b1-4)GlcNAc(b1-2)Man(a1-3)]Man(b1-4)GlcNAc(b1-4)GlcNAc
# Outline: as §1
# [22] = target: Gal(b1-4)GlcNAc(b1-3)Gal(b1-4)GlcNAc(b1-3)Gal(b1-4)GlcNAc(b1-3)Gal(b1-4)GlcNAc(b1-2)[Gal(b1-4)GlcNAc(b1-3)Gal(b1-4)GlcNAc(b1-3)Gal(b1-4)GlcNAc(b1-3)Gal(b1-4)GlcNAc(b1-6)]Man(a1-6)[Gal(b1-4)GlcNAc(b1-3)Gal(b1-4)GlcNAc(b1-3)Gal(b1-4)GlcNAc(b1-3)Gal(b1-4)GlcNAc(b1-2)Man(a1-3)]Man(b1-4)GlcNAc(b1-4)[Fuc(a1-6)]GlcNAc
# Outline: as §1
# [23] = target: Gal(b1-4)GlcNAc(b1-3)Gal(b1-4)GlcNAc(b1-3)Gal(b1-4)GlcNAc(b1-3)Gal(b1-4)GlcNAc(b1-3)Gal(b1-4)GlcNAc(b1-2)[Gal(b1-4)GlcNAc(b1-3)Gal(b1-4)GlcNAc(b1-3)Gal(b1-4)GlcNAc(b1-3)Gal(b1-4)GlcNAc(b1-3)Gal(b1-4)GlcNAc(b1-6)]Man(a1-6)[Gal(b1-4)GlcNAc(b1-3)Gal(b1-4)GlcNAc(b1-3)Gal(b1-4)GlcNAc(b1-3)Gal(b1-4)GlcNAc(b1-3)Gal(b1-4)GlcNAc(b1-2)Man(a1-3)]Man(b1-4)GlcNAc(b1-4)[Fuc(a1-6)]GlcNAc
# Outline: as §1
# [24] = target: Gal(b1-4)GlcNAc(b1-3)Gal(b1-4)GlcNAc(b1-3)GalNAc
# Outline: as §1
# [25] = target: Gal(b1-4)GlcNAc(b1-6)[Gal(b1-3)]GalNAc
# Outline: as §1
# GalNAc(a1-3)Gal = target: GalNAc(a1-3)Gal
# Outline: as §1
# [26] = target: GalNAc(b1-3)Gal(a1-4)Gal(b1-4)GlcNAc
# Outline: as §1
# [27] = target: GalNAc(b1-3)Gal(a1-6)Gal(b1-4)Glc
# Outline: as §1
# GalNAc(b1-4)Gal(b1-4)Glc = target: GalNAc(b1-4)Gal(b1-4)Glc
# Outline: as §1
# [28] = target: GlcNAc(a1-4)Gal(b1-4)GlcNAc(b1-3)Gal(b1-4)GlcNAc
# Outline: as §1
binder,measurement,setting,value
PX9961X-pdi-531-24-531 (Parabacteroides distasonis) (protein) DLTEEIHSSVIAENYYNNAGEVMAAMMRPWGHFCGTMQVAQSPWSCNELSSDCAAWPQKGRHGYDNGDWIRLHRHQWIPTDGQVVDAWKKLFEGIGYANNFLTDTENIDFEALQVPMSKAQAQAEMRVYRAYCYWYVMDMFGTAPICEKIGEINPSSKSRAELFAWIEKELNESIPSLSESKTETYGRVSKWGAYALLARLYLNAEIYTGQARWDDCIAACDELAKGGFALDKKWNDTFRADNDKRSTEIIWSIVYDEVYAKGMGWYQRWLHYAHQTGWDLQSGPWNGLVTQPTFYDSFADNDLRKIEGFLIGKQYPRKVDENGNYYYDTTAEPLKGSEEYNGQDLVFVNYIKSMTEGEENSGARSIKYEIQPGTTGDMNNDWVMFRYSEVIYNKAEALMRKNGGKATQEVVDMINSVRQRSFKAEDWEKAKYTTATLTMDEFLAEKGREFAFEGIRRTDLVRFNKFVTTSWWDKTASNEPKRNIFPIPQRQLDANANLSPNEANSLF,glycan array binding signal (z-score),[1],0.026
same,glycan array binding signal (z-score),[2],1.28
same,glycan array binding signal (z-score),[3],-0.118
same,glycan array binding signal (z-score),[4],-0.351
same,glycan array binding signal (z-score),[5],0.289
same,glycan array binding signal (z-score),[6],-0.189
same,glycan array binding signal (z-score),[7],-0.567
same,glycan array binding signal (z-score),[8],-0.156
same,glycan array binding signal (z-score),[9],0.31
same,glycan array binding signal (z-score),[10],0.374
same,glycan array binding signal (z-score),[11],-0.332
same,glycan array binding signal (z-score),[12],3.82
same,glycan array binding signal (z-score),[13],0.935
same,glycan array binding signal (z-score),[14],7.26
same,glycan array binding signal (z-score),[15],0.221
same,glycan array binding signal (z-score),[16],4.29
same,glycan array binding signal (z-score),[17],3.82
same,glycan array binding signal (z-score),[18],7.05
same,glycan array binding signal (z-score),[19],1.52
same,glycan array binding signal (z-score),[20],-0.466
same,glycan array binding signal (z-score),[21],2.17
same,glycan array binding signal (z-score),[22],3.6
same,glycan array binding signal (z-score),[23],3.41
same,glycan array binding signal (z-score),[24],0.788
same,glycan array binding signal (z-score),[25],-0.374
same,glycan array binding signal (z-score),GalNAc(a1-3)Gal,0.96
same,glycan array binding signal (z-score),[26],-0.236
same,glycan array binding signal (z-score),[27],2.61
same,glycan array binding signal (z-score),GalNAc(b1-4)Gal(b1-4)Glc,-0.106
same,glycan array binding signal (z-score),[28],-0.352
